Laboratory results published in PubChem BioAssay (NCATS).
Records with an inconclusive call do not appear. Calls of active or inactive are those of the source. Calls come from the whole dose curve; as a rule, active = well fitted inhibition curve with a large enough effect; inconclusive = small, poorly fitted or top-dose-only effect; inactive = flat fitted curve, though single readings scatter.

experiment: Primary qHTS for inhibitors of nuclear receptor binding SET domain protein 2 (NSD2) in an isogenic RCH-ACV NSD2 p.E1099K mutant (9B) (AID 1645876); details: RCH-ACV (leukaemia line) NSD2 E1099K (9B) viability, CellTiter-Glo, 72 h; series mostly up to 44.9 µM; activity change, negative = viability loss: at the top concentration; note: nearly all actives have a fitted effect of over 70% in size
% is set by controls: 0 for no effect and ±100 for the full control effect.

Row | Compound | activity change, negative = viability loss | outcome
1 | C[C@H]1CC[C@@]2(OC1)O[C@H]1CC3C4CC[C@H]5C[C@@H](O[C@@H]6O[C@H](CO)[C@H](O[C@@H]7O[C@H](CO)[C@@H](O)[C@H](O[C@@H]8OC[C@@H](O)[C@H](O)[C@H]8O)[C@H]7O[C@@H]7O[C@H](CO)[C@@H](O)[C@H](O)[C@H]7O)[C@H](O)[C@H]6O)[C@H](O)C[C@]5(C)C4=CC(=O)[C@]3(C)[C@H]1[C@@H]2C (stereo partly specified) | -21.3% [at 9.23 µM] (inactive) | 
2 | CC1=C[C@H](O)[C@H]2C(C)(C)CCC[C@]2(C)[C@@]1(O)CO |  | inactive
3 | C=C1CCC2C(C)(C(=O)OC)CCCC2(C)C1CCC1=CCOC1=O (stereo unspecified) | -21.6% (inactive) | 
4 | O=C(O)/C=C/c1ccc(O[C@@H]2O[C@H](CO)[C@@H](O)[C@H](O)[C@H]2O)cc1 | 2.63% (inactive) | 
5 | C=CC(C)(O)CCC1C(C)(O)CCC2C(C)(C)CCCC21C (stereo unspecified) | -22.4% (inactive) | 
6 | CCC(C)C1NC(=O)C2C(C)CCN2C(=O)C(CC(O)CO)OC(=O)CCNC(=O)C(C)N(C)C(=O)C(C(C)C)N(C)C1=O (stereo unspecified) | -20.6% [at 17.3 µM] (inactive) | 
7 | CC1CC(=O)[C@]2(O)C(C(=O)OCCc3ccc(O)cc3)=CO[C@@H](O[C@@H]3O[C@H](CO)[C@@H](O)[C@H](O)[C@H]3O)[C@H]12 (stereo partly specified) | 0.184% [at 17.3 µM] (inactive) | 
8 | C[C@@H]1O[C@@H](O[C@H]2[C@H](OC(=O)[C@]34CCC(C)(C)C[C@H]3C3=CCC5[C@@]6(C)C[C@@H](O)[C@@H](O[C@@H]7O[C@H](CO)[C@@H](O)[C@H](O)[C@H]7O)[C@@](C)(CO)C6[C@H](O)C[C@@]5(C)[C@]3(C)CC4)OC[C@H](O)[C@@H]2O)[C@H](O)[C@H](O[C@@H]2OC[C@](O)(CO)[C@H]2O)[C@H]1O[C@@H]1OC[C@@H](O)[C@H](O[C@H]2O[C@H](C)[C@@H](O)[C@H](O)[C@@H]2O)[C@H]1O (stereo partly specified) | -25.2% [at 9.23 µM] (inactive) | 
9 | Cc1ncc([N+](=O)[O-])n1C[C@H](O)CN1CCOCC1 | -9.18% (inactive) | 
10 | O=C(OCC1=CC(Cl)C(O)C(OC(=O)c2ccccc2)C1O)c1ccccc1 (stereo unspecified) | -26.3% [at 17.3 µM] (inactive) | 
11 | O=C(O)CCc1c(C(=O)O)[nH]c2cc(Cl)cc(Cl)c12 | -0.269% [at 17.3 µM] (inactive) | 
12 | CC1(C)CC[C@]2(C(=O)O[C@@H]3O[C@H](CO[C@@H]4O[C@H](CO)[C@@H](O)[C@H](O)[C@H]4O)[C@@H](O)[C@H](O[C@@H]4O[C@H](CO)[C@@H](O)[C@H](O)[C@H]4O)[C@H]3O)CC[C@]3(C)C(=CCC4[C@@]5(C)CC[C@H](O[C@@H]6OC[C@@H](O)[C@H](O)[C@H]6O)[C@@](C)(C(=O)O)C5CC[C@]43C)[C@@H]2C1 (stereo partly specified) | 0.102% [at 9.23 µM] (inactive) | 
13 | Cc1cc(OCCN2CCOCC2)nn1-c1ccc2ccccc2c1 | -25.3% (inactive) | 
14 | CC[C@@H](Nc1c(Nc2cccc(C(=O)N(C)C)c2O)c(=O)c1=O)c1ccc(C)o1 | -25.6% (inactive) | 
15 | CC1(C)CC[C@]2(C(=O)O)CC[C@]3(C)C(=CCC4[C@@]5(C)CC[C@H](O[C@@H]6O[C@H](C(=O)O)[C@@H](O)[C@H](O[C@@H]7O[C@H](CO)[C@H](O)[C@H](O)[C@H]7O)[C@H]6O[C@@H]6O[C@H](CO)[C@@H](O)[C@H](O)[C@H]6O)C(C)(C)C5CC[C@]43C)[C@@H]2C1 (stereo partly specified) | -9.66% [at 4.96 µM] (inactive) | 
16 | C=C1CC/C=C(/CO)C(=O)C[C@@H]2[C@@H]1C[C@@]2(C)COC(C)=O | -23.1% (inactive) | 
17 | CC1CC(=O)C2C(O)(C1)CC(O)C13OC1c1c(O)cccc1C(=O)C23O (stereo unspecified) | -9.59% (inactive) | 
18 | CC(=O)O[C@@H]1[C@H](O[C@@H]2OC[C@](O)(CO)[C@H]2O)[C@@H](O[C@@H]2O[C@@H](C)[C@H](O)[C@@H](O[C@@H]3O[C@H](CO)[C@@H](O)[C@H](O)[C@H]3O)[C@H]2O)[C@H](OC(=O)[C@]23CCC(C)(C)C[C@H]2C2=CCC4[C@@]5(C)C[C@H](O)[C@H](O[C@@H]6O[C@H](C(=O)O)[C@@H](O)[C@H](O)[C@H]6O)[C@@](C)(C(=O)O)C5CC[C@@]4(C)[C@]2(C)CC3)O[C@@H]1C (stereo partly specified) | 4.2% [at 9.23 µM] (inactive) | 
19 | CC[C@@H]1[C@H]2CCCCN3C(=O)C[C@H]([C@@H]4[C@H]1OC(=O)[C@H]4C)[C@@H]23 | -16.9% (inactive) | 
20 | C[C@@H]1C[C@@H](O)[C@@]23CO[C@]2(CO)CCC[C@@H]3[C@@]12C[C@@H](c1ccoc1)OC2=O |  | inactive
21 | CC(C)(OC1OC(CO)C(O)C(O)C1O)C1CCC(O)(CO)C2CC(=O)C(C)(O)C2C1 (stereo unspecified) |  | inactive [at 17.3 µM]
